Several values for one entry are separate records, joined by “and”; a condition that tells them apart may be missing. Equal values may be shown once. Among all 5,500 compounds or so, about 2,000 (36%) were called active. Roughly 18% stayed inconclusive and do not appear here. Rule as the data show it: active = normalized growth mostly below about 0.91 (no sharp cut-off); inconclusive = no clear call, values can overlap the other calls; inactive = mostly above about 0.92. This is one part of the list.
Assay: chemical genetic growth profiling, strain panel (AID 1159580);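 also: tested at 20 µM; growth read once vehicle control cultures reached saturation at 30 °C; 1 = growth at the plate median or of vehicle wells; lower values mean less growth of the strain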
Conditions: S. cerevisiae deletion strains, growth OD

Measured: normalized growth

CC1=CCc2c(cc3oc(C)cc(=O)c3c2O)OC1
0.892 (active) and 0.959 (inactive): locus YHR030C, strain SLT2, stronger effect = lower value
0.756 (active) and 0.945 (inactive): locus YJL095W, strain BCK1, stronger effect = lower value
active: locus YAL013W, strain DEP1, stronger effect = lower value 0.886 | locus YDL074C, strain BRE1, stronger effect = lower value 0.703 | locus YDL192W, strain arf1, stronger effect = lower value 0.901 | locus YDR101C, strain arx1, stronger effect = lower value 0.887 | locus YDR162C, strain NBP2, stronger effect = lower value 0.738 | locus YDR195W, strain ref2 1.2 [resistant] | locus YDR318W, strain mcm21, stronger effect = lower value 0.885 | locus YDR502C, strain sam2, stronger effect = lower value 0.86 | locus YGR078C, strain PAC10, stronger effect = lower value 0.785 | locus YGR135W, strain pre9, stronger effect = lower value 0.802 | locus YGR229C, strain SMI1, stronger effect = lower value 0.679 | locus YGR252W, strain gcn5, stronger effect = lower value 0.741 | locus YHR079C, strain IRE1 (second series), stronger effect = lower value 0.91 | locus YIL066C, strain RNR3, stronger effect = lower value 0.858 | locus YJL187C, strain SWE1 (second series), stronger effect = lower value 0.867 | locus YJR043C, strain POL32, stronger effect = lower value 0.792
inactive: locus YAL021C, strain ccr4, stronger effect = lower value 0.991 | locus YAL026C, strain drs2, stronger effect = lower value 0.964 | locus YAL030W, strain snc1, stronger effect = lower value 0.972 | locus YBL061C, strain skt5, stronger effect = lower value 0.971 | locus YBR009C, strain hhf1, stronger effect = lower value 0.954 | locus YBR021W, strain FUR4, stronger effect = lower value 0.856 | locus YBR023C, strain chs3, stronger effect = lower value 0.977 | locus YBR171W, strain sec66, stronger effect = lower value 0.94 | locus YBR229C, strain ROT2, stronger effect = lower value 0.98 | locus YBR231C, strain swc5, stronger effect = lower value 0.966 | locus YBR279W, strain paf1, stronger effect = lower value 0.982 | locus YCL011C, strain gbp2, stronger effect = lower value 0.929 | locus YCL016C, strain dcc1, stronger effect = lower value 0.982 | locus YCL029C, strain bik1, stronger effect = lower value 0.951 | locus YCL061C, strain MRC1, stronger effect = lower value 0.954 | locus YCL069W, strain vba3, stronger effect = lower value 0.954 | locus YCR088W, strain abp1, stronger effect = lower value 0.961 | locus YDL005C, strain med2, stronger effect = lower value 1 | locus YDL035C, strain GPR1, stronger effect = lower value 0.863 | locus YDL040C, strain nat1, stronger effect = lower value 0.984 | locus YDL101C, strain DUN1, stronger effect = lower value 0.943 | locus YDL134C, strain PPH21, stronger effect = lower value 0.907 | locus YDL185W, strain tfp1, stronger effect = lower value 0.962 | locus YDR001C, strain nth1, stronger effect = lower value 0.949 | locus YDR069C, strain doa4, stronger effect = lower value 0.988 | locus YDR137W, strain rgp1, stronger effect = lower value 0.913 | locus YDR150W, strain NUM1, stronger effect = lower value 0.96 | locus YDR159W, strain sac3, stronger effect = lower value 1.02 | locus YDR297W, strain sur2, stronger effect = lower value 0.968 | locus YDR334W, strain swr1, stronger effect = lower value 0.965 | locus YDR335W, strain msn5, stronger effect = lower value 0.987 | locus YDR388W, stronger effect = lower value 0.957 | locus YDR392W, strain spt3, stronger effect = lower value 0.893 | locus YEL003W, strain gim4, stronger effect = lower value 0.929 | locus YEL037C, strain rad23, stronger effect = lower value 0.96 | locus YEL061C, strain CIN8 (second series), stronger effect = lower value 0.966 | locus YEL061C, strain CIN8, stronger effect = lower value 0.952 | locus YER015W, strain faa2, stronger effect = lower value 0.975 | locus YER016W, strain bim1, stronger effect = lower value 0.985 | locus YER110C, stronger effect = lower value 0.933 | locus YER111C, strain swi4, stronger effect = lower value 0.967 | locus YER155C, strain BEM2 (second series), stronger effect = lower value 0.867 | locus YER155C, strain BEM2, stronger effect = lower value 0.96 | locus YER167W, strain BCK2, stronger effect = lower value 0.924 | locus YFR010W, strain ubp6, stronger effect = lower value 0.953 | locus YGL078C, strain dbp3, stronger effect = lower value 0.944 | locus YGL086W, strain mad1, stronger effect = lower value 0.934 | locus YGL167C, strain pmr1, stronger effect = lower value 0.979 | locus YGL173C, strain kem1, stronger effect = lower value 0.959 | locus YGL227W, strain vid30, stronger effect = lower value 0.964 | locus YGL240W, strain doc1, stronger effect = lower value 0.951 | locus YGL248W, strain PDE1, stronger effect = lower value 0.901 | locus YGL253W, strain hxk2, stronger effect = lower value 0.987 | locus YHR013C, strain ard1, stronger effect = lower value 0.924 | locus YHR027C, strain rpn1, stronger effect = lower value 0.984 | locus YHR079C, strain IRE1, stronger effect = lower value 0.96 | locus YHR094C, strain hxt1, stronger effect = lower value 0.972 | locus YHR129C, strain ARP1, stronger effect = lower value 0.925 | locus YHR142W, strain chs7, stronger effect = lower value 0.888 | locus YHR200W, strain rpn10, stronger effect = lower value 0.921 | locus YIL073C, strain SPO22, stronger effect = lower value 0.909 | locus YIL125W, strain kgd1, stronger effect = lower value 0.964 | locus YIR030C, strain dcg1, stronger effect = lower value 0.969 | locus YJL092W, strain hpr5, stronger effect = lower value 0.956 | locus YJL095W, strain BCK1 (second series), stronger effect = lower value 0.98 | locus YJL115W, strain asf1, stronger effect = lower value 0.973 | locus YJL129C, strain trk1, stronger effect = lower value 0.912 | locus YJL134W, strain LCB3, stronger effect = lower value 0.978 | locus YJL154C, strain vps35, stronger effect = lower value 0.956 | locus YJL164C, strain tpk1, stronger effect = lower value 0.952 | locus YJL166W, strain qcr8, stronger effect = lower value 0.983 | locus YJL168C, strain set2, stronger effect = lower value 0.968 | locus YJR066W, strain TOR1, stronger effect = lower value 0.915

From PubChem BioAssay AID1159580 (chemical genetic matrix, 2015)
